Data on 36 compounds can be found in PubChem BioAssay (NCATS).

Inconclusive results are not listed. A call without a number means that no potency is given here. Activity calls are given as the source filed them. Calls follow the shape of the dose curve; as a rule, active = well fitted cell-killing curve with a large enough effect; inconclusive = small, poorly fitted or top-dose-only effect, or effect the other way; inactive = no such curve, though single readings can be large or run the other way.
Potency is read from the fitted curve at half-maximal effect.

A short description of the first assay: Quantitative High-Throughput drug screen in 47 multiple myeloma cell lines against the NCATS MIPE library collection: ARP1_JJKsccF8 cell viability assay (AID 1918928; also: nearly all actives have a fitted effect of over 40% in size). The settings on record: ARP1 myeloma cells viability, CellTiter-Glo ATP, 48 h; series mostly up to 45.8 µM. In short, it runs like this:
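Luminescence from CellTiter-Glo, taken after 5 min at room temperature, reports cellular ATP as viability. Cells (500 per well) had been treated 48 h at 37 °C with MIPE 4.0 compounds, scaled between DMSO and medium-only controls.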
For the compound `O=C(O)C(=O)Nc1cccc(C2=NN=N[N]2)c1`, the Potency result is “inactive”.

In the case of `CN1[C@H]2CC(OC(=O)[C@@H](CO)c3ccccc3)C[C@H]1[C@H]1O[C@H]12` (some centres not stated), the Potency entry was “inactive”.

Consider `Cc1ccc(O)c(C(CCN(C(C)C)C(C)C)c2ccccc2)c1` (configuration not stated), for which the Potency entry was “inactive”.

Turning to `CC[C@H]1OC(=O)[C@H](C)[C@@H](O[C@H]2C[C@@](C)(OC)[C@@H](O)[C@H](C)O2)[C@H](C)[C@@H](O[C@@H]2O[C@@H](C)C[C@H](N(C)C)[C@@H]2O)[C@](C)(O)C[C@@H](C)C(=O)[C@H](C)[C@@H](O)[C@]1(C)O`, the Potency entry is “inactive”.

With `C=CC[C@@H]1C=C(C)C[C@H](C)C[C@H](OC)[C@H]2O[C@@](O)(C(=O)C(=O)N3CCCC[C@H]3C(=O)O[C@H](C(C)=C[C@@H]3CC[C@H](O)[C@H](OC)C3)[C@@H](C)[C@@H](O)CC1=O)[C@@H](C)C[C@@H]2OC`, the Potency was 2.09 µM (active).

With `CCc1cnn2c(NCc3ccc[n+]([O-])c3)cc(N3CCCC[C@@H]3CCO)nc12`, the Potency was 0.0264 µM (active).

In the case of `C[C@@H](Oc1ccc2[nH]nc(C=Cc3cnn(CCO)c3)c2c1)c1c(Cl)cncc1Cl`, the Potency was 5.26 µM (active).

Regarding `N=c1ccn2c(n1)O[C@H]1[C@@H](O)[C@@H](CO)O[C@H]12`, the Potency is 0.332 µM (active).

Take `CNC(=O)c1ccc(Nc2cc(Nc3ccccc3S(=O)(=O)C(C)C)c3cc[nH]c3n2)nc1`: the Potency is 18.7 µM (active).

As for `CC(=O)N[C@H]1[C@@H]([C@H](O)[C@H](O)CO)OC(C(=O)O)=C[C@@H]1N=C(N)N`, the Potency result was “inactive”.

As for `NC(=O)c1ncn([C@@H]2O[C@H](CO)[C@@H](O)[C@@H]2O)c1N`, the Potency entry was “inactive”.

`COc1ccc2c(c1OC)C(=O)OC2[C@H]1c2c(cc3c(c2OC)OCO3)CCN1C` (some centres not stated): the Potency was 0.0526 µM (active).

Take `C[C@H]1O[C@H](O[C@H]2[C@H](O)[C@@H](O)[C@@H](O[C@H]3[C@H](O)[C@@H](O)C(O)O[C@H]3CO)O[C@H]2CO)[C@H](O)[C@@H](O)[C@H]1N[C@H]1C=C(CO)[C@@H](O)[C@H](O)[C@@H]1O` (some centres not stated): the Potency result is “inactive”.

For the compound `CN[C@H](CC(C)C)C(=O)N[C@H]1C(=O)N[C@@H](CC(N)=O)C(=O)N[C@@H]2C(=O)N[C@H]3C(=O)N[C@H](C(=O)N[C@H](C(=O)O)c4cc(O)cc(O)c4-c4cc3ccc4O)[C@H](O)c3ccc(c(Cl)c3)Oc3cc2cc(c3O[C@@H]2O[C@H](CO)[C@@H](O)[C@H](O)[C@@H]2O[C@H]2C[C@](C)(N)[C@H](O)[C@H](C)O2)Oc2ccc(cc2Cl)[C@H]1O`, the Potency result is “inactive”.

With `Cc1cc(-c2nnc3n2CCCCC3)c(C)n1-c1ccccc1`, the Potency entry was “inactive”.

In the case of `O=c1[nH]c(=O)n([C@H]2C[C@@H](O)[C@@H](CO)O2)cc1F`, the Potency is 5.26 µM (active).

Take `CC(=O)OCC(=O)[C@@]1(O)CC[C@H]2[C@@H]3CCC4=CC(=O)CC[C@]4(C)[C@@H]3C(=O)C[C@@]21C`: the Potency result is “inactive”.

On to `COc1cc(C)c(C=CC(C)=CC=CC(C)=CC(=O)O)c(C)c1C`, for which the Potency result is “inactive”.

In the case of `O=C(NNC(=O)c1ccc(CNS(=O)(=O)c2ccc(F)c(Cl)c2)cc1)c1ccccc1`, the Potency entry was “inactive”.

With `CNC(=O)c1cccc(-c2ccc3c(N4CCOC[C@H]4C)nc(N4CCOC[C@H]4C)nc3n2)c1`, the Potency is 0.0187 µM (active).

`OC[C@@H](O)[C@@H](O)[C@H](O)[C@@H](O)CO`: the Potency entry is “inactive”.

`COc1cccc2c1C(=O)c1c(O)c3c(c(O)c1C2=O)C[C@@](O)(C(C)=O)C[C@H]3O[C@H]1C[C@H](N)[C@H](O)[C@H](C)O1`: the Potency was 0.059 µM (active).

With `COc1ccnc2[nH]cc(C(=O)C(=O)N3CCN(C(=O)c4ccccc4)C[C@@H]3C)c12`, the Potency was 16.6 µM (active).

In the case of `CN(C)CC[C@H](c1ccc(Cl)cc1)c1ccccn1`, the Potency entry was “inactive”.

Take `COc1ccc2cc([S+]([O-])Cc3ncc(C)c(OC)c3C)nc2c1`: the Potency result was “inactive”.

Turning to `CC(=O)O[C@H]1C[C@@H]2CC[C@H]3[C@H]4C[C@H]([N+]5(C)CCCCC5)[C@@H](OC(C)=O)[C@@]4(C)CC[C@@H]3[C@@]2(C)C[C@H]1N1CCCCC1`, the Potency entry was “inactive”.

Consider `N#Cc1ccc(COC[C@H]2O[C@@H](n3c(NCc4ccc(Cl)c(Cl)c4)nc4c(N)ncnc43)[C@@H](O)[C@@H]2O)cc1`, for which the Potency is 6.62 µM (active).

The nature of the next assay: Quantitative High-Throughput drug screen in 47 multiple myeloma cell lines against the NCATS MIPE library collection: ARD_JJKsccE7 cell viability assay (AID 1918929). The settings on record: ARD myeloma cell line viability, CellTiter-Glo, 48 h; series mostly up to 45.8 µM. The method in brief:
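We plated 500 myeloma cells per well, pinned in MIPE 4.0 compounds, and incubated for 48 hours at 37C. ATP was then quantified with CellTiter-Glo, with DMSO and media-only wells defining 100% and 0%.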
For orientation: ATP-based viability assays read luminescence as a measure of living cells.
Regarding `O=C(O)C(=O)Nc1cccc(C2=NN=N[N]2)c1`, the Potency entry is “inactive”.

Take `CN1[C@H]2CC(OC(=O)[C@@H](CO)c3ccccc3)C[C@H]1[C@H]1O[C@H]12` (some centres not stated): the Potency entry was “inactive”.

In the case of `Cc1ccc(O)c(C(CCN(C(C)C)C(C)C)c2ccccc2)c1` (configuration not stated), the Potency entry is “inactive”.

As for `CC[C@H]1OC(=O)[C@H](C)[C@@H](O[C@H]2C[C@@](C)(OC)[C@@H](O)[C@H](C)O2)[C@H](C)[C@@H](O[C@@H]2O[C@@H](C)C[C@H](N(C)C)[C@@H]2O)[C@](C)(O)C[C@@H](C)C(=O)[C@H](C)[C@@H](O)[C@]1(C)O`, the Potency result was “inactive”.

Turning to `C=CC[C@@H]1C=C(C)C[C@H](C)C[C@H](OC)[C@H]2O[C@@](O)(C(=O)C(=O)N3CCCC[C@H]3C(=O)O[C@H](C(C)=C[C@@H]3CC[C@H](O)[C@H](OC)C3)[C@@H](C)[C@@H](O)CC1=O)[C@@H](C)C[C@@H]2OC`, the Potency is 2.09 µM (active).

Turning to `CCc1cnn2c(NCc3ccc[n+]([O-])c3)cc(N3CCCC[C@@H]3CCO)nc12`, the Potency was 0.0235 µM (active).

`O=C(C=CC=Cc1ccc2c(c1)OCO2)N1CCCCC1`: the Potency result was “inactive”.

As for `CC(=CC(=O)Nc1ccccc1C(=O)O)c1ccc2ccccc2c1`, the Potency is 14.8 µM (active).

Turning to `CON=C(C(=O)N[C@@H]1C(=O)N2C(C(=O)O)=C(Cn3ccc(=N)n3CCO)CS[C@H]12)c1csc(N)n1`, the Potency entry was “inactive”.

With `C[C@@H](Oc1ccc2[nH]nc(C=Cc3cnn(CCO)c3)c2c1)c1c(Cl)cncc1Cl`, the Potency entry was “inactive”.

For `COc1cc2c(cc1O)CCC1C2CC[C@@]2(C)C1CC[C@@H]2O` (some centres not stated), the Potency entry was “inactive”.

For the compound `CNC(=O)c1ccc(Nc2cc(Nc3ccccc3S(=O)(=O)C(C)C)c3cc[nH]c3n2)nc1`, the Potency is 1.87 µM (active).

For `NC(=O)c1ncn([C@@H]2O[C@H](CO)[C@@H](O)[C@@H]2O)c1N`, the Potency entry was “inactive”.

As for `COc1ccc2c(c1OC)C(=O)OC2[C@H]1c2c(cc3c(c2OC)OCO3)CCN1C` (some centres not stated), the Potency was 0.0743 µM (active).

Regarding `O=C(O)C=Cc1ccc(Cn2ccnc2)cc1`, the Potency entry was “inactive”.

Turning to `CN[C@H](CC(C)C)C(=O)N[C@H]1C(=O)N[C@@H](CC(N)=O)C(=O)N[C@@H]2C(=O)N[C@H]3C(=O)N[C@H](C(=O)N[C@H](C(=O)O)c4cc(O)cc(O)c4-c4cc3ccc4O)[C@H](O)c3ccc(c(Cl)c3)Oc3cc2cc(c3O[C@@H]2O[C@H](CO)[C@@H](O)[C@H](O)[C@@H]2O[C@H]2C[C@](C)(N)[C@H](O)[C@H](C)O2)Oc2ccc(cc2Cl)[C@H]1O`, the Potency is 0.0023 µM (active).

With `Cc1cc(-c2nnc3n2CCCCC3)c(C)n1-c1ccccc1`, the Potency result is “inactive”.

On to `O=c1[nH]c(=O)n([C@H]2C[C@@H](O)[C@@H](CO)O2)cc1F`, for which the Potency is 23.5 µM (active).

For the compound `Cc1onc(-c2ccccc2)c1C(=O)N[C@@H]1C(=O)N2[C@@H](C(=O)O)C(C)(C)S[C@@H]12`, the Potency entry was “inactive”.

Take `CO[C@@H]1[C@@H](O)[C@H](O)[C@@H](n2c3c(Cl)cccc3c3c4c(c5c6cccc(Cl)c6[nH]c5c32)C(=O)NC4=O)O[C@@H]1CO`: the Potency is 5.26 µM (active).

On to `CC(=O)OCC(=O)[C@@]1(O)CC[C@H]2[C@@H]3CCC4=CC(=O)CC[C@]4(C)[C@@H]3C(=O)C[C@@]21C`, for which the Potency entry is “inactive”.

In the case of `COc1cc(C)c(C=CC(C)=CC=CC(C)=CC(=O)O)c(C)c1C`, the Potency result is “inactive”.

For `O=C(NNC(=O)c1ccc(CNS(=O)(=O)c2ccc(F)c(Cl)c2)cc1)c1ccccc1`, the Potency result is “inactive”.

`CNC(=O)c1cccc(-c2ccc3c(N4CCOC[C@H]4C)nc(N4CCOC[C@H]4C)nc3n2)c1`: the Potency was 1.18 µM (active).

In the case of `O=C(Nc1nnc(-c2ccco2)o1)c1cc(-c2ccccc2)nc2ccccc12`, the Potency was 18.7 µM (active).

On to `COc1cccc2c1C(=O)c1c(O)c3c(c(O)c1C2=O)C[C@@](O)(C(C)=O)C[C@H]3O[C@H]1C[C@H](N)[C@H](O)[C@H](C)O1`, for which the Potency is 0.235 µM (active).

With `C[C@]12CCC(=O)C=C1[C@@H]1CC1[C@H]1[C@H]3[C@@H]4C[C@H]4[C@@]4(CCC(=O)O4)[C@@]3(C)CC[C@H]12` (some centres not stated), the Potency was 18.7 µM (active).

Take `COc1ccc2cc([S+]([O-])Cc3ncc(C)c(OC)c3C)nc2c1`: the Potency result was “inactive”.

As to `CC(=O)O[C@H]1C[C@@H]2CC[C@H]3[C@H]4C[C@H]([N+]5(C)CCCCC5)[C@@H](OC(C)=O)[C@@]4(C)CC[C@@H]3[C@@]2(C)C[C@H]1N1CCCCC1`, the Potency entry was “inactive”.

In the case of `N#Cc1ccc(COC[C@H]2O[C@@H](n3c(NCc4ccc(Cl)c(Cl)c4)nc4c(N)ncnc43)[C@@H](O)[C@@H]2O)cc1`, the Potency was 5.26 µM (active).
